According to PubChem BioAssay:
Unmarked numbers belong to inactive results. The list shows a part of the results. Active and inactive are the calls of the source. Unless noted, no stated cut-off is given here; in the data, active means activation above about 20%; inactive means the rest.

Columns and labels:
[1] = test system: TLR4-MyD88 interaction (human), BLA complementation; experiment: disruptors of TLR4 binding to MyD88 – cell-based, HeLa CL3-4, BLA complementation, FRET ratio, confirmation (AID 941;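 active means mean inhibition across three repeat runs above about 25% carried over from the earlier screen, limit read from the data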;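 further: plate controls were DMSO only for no effect and clavulanic acid blocking BLA at full dose for full effect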); conditions: CCF4 FRET ratio, at 8.4 µM, stronger effect = higher value
[2] = BLA reporter interference in HeLa cells – cell-based, full-length BLA, CCF4 FRET ratio, artefact control for TLR4-MyD88 binding inhibitor project, confirmation (AID 1237;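 active means mean inhibition over three repeats above about 26% taken from the earlier screen, limit read from the data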;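 further: HeLa cells stably expressing beta-lactamase reporter as counterscreen for TLR4-MyD88 inhibitors; 0% = DMSO and 100% = clavulanic acid full inhibition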); conditions: at 8.4 µM, stronger effect = higher value
[3] = blockers of IL-6 STAT3 signaling – U3A cells, luciferase, luminescence, confirmation (AID 1265;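 active means inhibition above the hit cutoff computed for the primary STAT3 screen, cut at about 44% in these data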;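 further: 0% = IL-6 plus DMSO and 100% = IL-6 plus nifuroxazide control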); conditions: IL-6 STAT3 luciferase reporter, at 5.7 µM, stronger effect = higher value
[4] = inhibition of TNF-alpha-driven NF-kB transcription – cell-based, HEK293T, luciferase, TNF-alpha stimulus, counter-screen for STAT3 inhibitor project, confirmation (AID 1308;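 active means inhibition above the mean of solvent-only control wells plus 3 SD, cutoff set per campaign, cut at about 13% in these data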;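 further: 0% = TNF-alpha with DMSO and 100% = TNF-alpha with MG high control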); conditions: HEK293T NF-kB luciferase reporter, TNF-alpha induced; at 5.7 µM; stronger effect = higher value
[5] = inhibition of STAT1-driven transcription – cell-based, NIH 3T3, luciferase luminescence, IFN-gamma, counter-screen for STAT3 inhibitor project, confirmation (AID 1317;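 active means inhibition above the mean plus 3 SD of solvent-only control wells, limit set per screening run, cut at about 16% in these data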;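 further: 0% = DMSO with IFN-gamma and 100% = nifuroxazide control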); conditions: NIH 3T3 STAT1-luciferase reporter, IFN-gamma induced, at 5.7 µM, stronger effect = higher value
[6] = StAR promoter reporter inhibitors, counter-screen for LRH-1 inverse agonist project, cell-based, luminescence, high throughput (AID 651611; in the data active means inhibition above about 28%); conditions: StAR promoter luciferase reporter counterscreen, at 3.6 µM, stronger effect = higher value
[7] = biological target: Nuclear receptor subfamily 5 group A member 2 (Homo sapiens) (UniProt O00482); experiment: NR5A2 activity suppression in reporter cells – cell-based, luminescence, confirmation (AID 651613; in the data active means inhibition above about 42%;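 further: HEK293T cells co-transfected with LRH-1 and StAR promoter luciferase reporter; 0% = vehicle wells and 100% = parental cells lacking receptor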); conditions: cell-based LRH-1 luciferase reporter, inverse agonism; at 3.6 µM; stronger effect = higher value
Chain of Nuclear receptor subfamily 5 group A member 2 (Homo sapiens) (O00482 whole entry, looked up): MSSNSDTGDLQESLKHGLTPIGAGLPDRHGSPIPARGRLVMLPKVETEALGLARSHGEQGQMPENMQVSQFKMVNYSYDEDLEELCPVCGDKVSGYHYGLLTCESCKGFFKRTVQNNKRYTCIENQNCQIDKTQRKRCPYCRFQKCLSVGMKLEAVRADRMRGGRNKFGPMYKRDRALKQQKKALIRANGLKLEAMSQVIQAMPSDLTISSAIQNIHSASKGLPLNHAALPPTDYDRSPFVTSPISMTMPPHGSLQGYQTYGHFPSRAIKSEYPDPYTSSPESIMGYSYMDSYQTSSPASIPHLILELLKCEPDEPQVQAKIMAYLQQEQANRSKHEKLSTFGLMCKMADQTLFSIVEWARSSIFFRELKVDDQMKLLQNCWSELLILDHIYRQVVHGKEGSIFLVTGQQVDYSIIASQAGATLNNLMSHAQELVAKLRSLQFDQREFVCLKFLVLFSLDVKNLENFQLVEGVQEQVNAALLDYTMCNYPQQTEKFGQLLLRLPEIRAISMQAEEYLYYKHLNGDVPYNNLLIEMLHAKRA

[8] = biological target: Steroidogenic factor 1 (Homo sapiens) (UniProt Q13285); experiment: inverse agonism at SF1 nuclear receptor – cell-based, luminescence, high throughput, counter-screen for LRH-1 inverse agonist project (AID 651614; in the data active means inhibition above about 44%;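 further: cells cotransfected with StAR promoter reporter and SF1 expression vector; 0% = vehicle on cells with receptor and 100% = vehicle on cells lacking receptor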); conditions: cell-based SF1 luciferase reporter, at 3.6 µM, stronger effect = higher value
Chain of Steroidogenic factor 1 (Homo sapiens) (Q13285 whole entry, looked up, the tested form may be a part): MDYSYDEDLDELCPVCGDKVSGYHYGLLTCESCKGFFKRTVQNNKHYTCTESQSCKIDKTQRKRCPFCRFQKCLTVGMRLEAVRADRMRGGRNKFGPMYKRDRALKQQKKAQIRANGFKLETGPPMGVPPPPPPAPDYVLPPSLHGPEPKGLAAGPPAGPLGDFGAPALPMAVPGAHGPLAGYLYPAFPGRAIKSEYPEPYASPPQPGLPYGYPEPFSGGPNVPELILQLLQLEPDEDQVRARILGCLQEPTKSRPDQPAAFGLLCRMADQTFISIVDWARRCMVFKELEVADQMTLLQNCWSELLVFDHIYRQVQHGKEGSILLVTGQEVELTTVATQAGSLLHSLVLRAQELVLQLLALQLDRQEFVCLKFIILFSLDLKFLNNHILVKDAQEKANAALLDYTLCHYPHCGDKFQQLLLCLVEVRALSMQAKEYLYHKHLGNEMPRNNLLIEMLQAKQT

[9] = compounds suppressing VP16-driven luciferase signal – cell-based, luminescence, high throughput, counter-screen for LRH-1 inverse agonist project (AID 651615; in the data active means inhibition above about 33%); conditions: Gal4-VP16 luciferase reporter cells, at 3.6 µM, stronger effect = higher value
[10] = VP16-driven transactivation reporter suppression – cell-based, luminescence, HEK293, counter-screen for COUP-TFII antagonist project (AID 687007; in the data active means inhibition above about 13%); conditions: HEK293 Gal4-VP16 luciferase reporter, at 8.5 µM, stronger effect = higher value
[11] = biological target: COUP transcription factor 2 (Homo sapiens) (UniProt P24468); experiment: retest of COUP-TFII reporter suppressors – cell-based, luciferase reporter, HEK293, triplicate, confirmation (AID 687008;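 active means mean inhibition over three repeats above a set limit taken from the earlier primary screen, cut at about 38% in these data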;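 further: 100% = cells given the luciferase reporter alone without the COUP-TF2 vector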); conditions: HEK293 NGFI-A luciferase reporter, luminescence; at 8.5 µM; stronger effect = higher value
Chain of COUP transcription factor 2 (Homo sapiens) (P24468 whole entry, looked up): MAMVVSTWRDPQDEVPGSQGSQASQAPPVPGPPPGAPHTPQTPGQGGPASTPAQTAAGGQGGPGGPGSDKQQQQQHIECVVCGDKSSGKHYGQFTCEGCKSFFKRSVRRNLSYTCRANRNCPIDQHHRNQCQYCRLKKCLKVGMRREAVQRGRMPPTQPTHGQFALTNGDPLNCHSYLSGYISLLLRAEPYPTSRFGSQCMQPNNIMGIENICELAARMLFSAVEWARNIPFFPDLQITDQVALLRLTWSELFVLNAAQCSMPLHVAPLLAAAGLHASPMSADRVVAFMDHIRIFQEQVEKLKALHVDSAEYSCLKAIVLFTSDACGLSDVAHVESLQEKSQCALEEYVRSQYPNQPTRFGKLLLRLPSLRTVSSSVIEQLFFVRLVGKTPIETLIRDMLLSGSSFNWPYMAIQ

[12] = biological target: Peroxisome proliferator-activated receptor gamma (Homo sapiens) (UniProt P37231); experiment: retested PPARg-SRC-2 recruitment enhancers – biochemical, HTS, confirmation (AID 1297; in the data active means activation above about 22%;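 further: 0% = vehicle alone and 100% = reference agonist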); conditions: biochemical SRC-2 recruitment by PPARgamma; at 8 µM; stronger effect = higher value
Chain of Peroxisome proliferator-activated receptor gamma (Homo sapiens) (P37231 whole entry, looked up): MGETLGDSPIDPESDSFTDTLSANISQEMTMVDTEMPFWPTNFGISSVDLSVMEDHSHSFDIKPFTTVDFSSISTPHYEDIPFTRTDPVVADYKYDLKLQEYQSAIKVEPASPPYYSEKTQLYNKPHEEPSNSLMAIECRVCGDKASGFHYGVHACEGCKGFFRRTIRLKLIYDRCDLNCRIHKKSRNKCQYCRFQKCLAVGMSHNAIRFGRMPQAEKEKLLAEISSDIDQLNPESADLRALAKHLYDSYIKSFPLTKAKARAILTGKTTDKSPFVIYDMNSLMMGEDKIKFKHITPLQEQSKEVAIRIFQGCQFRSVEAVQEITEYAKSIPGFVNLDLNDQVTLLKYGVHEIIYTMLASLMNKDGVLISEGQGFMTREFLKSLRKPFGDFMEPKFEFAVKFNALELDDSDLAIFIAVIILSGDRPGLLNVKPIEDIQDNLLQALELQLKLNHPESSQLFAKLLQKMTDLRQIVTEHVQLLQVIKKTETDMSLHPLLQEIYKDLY

[13] = biological target: Peroxisome proliferator-activated receptor gamma (Homo sapiens) (UniProt P37231); experiment: retest of SRC-1 recruitment enhancers for PPARgamma – biochemical, confirmation (AID 1300); conditions: PPARgamma–SRC-1 coactivator recruitment biochemical assay; at 8 µM; stronger effect = higher value;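 further: 0% = vehicle wells and 100% = reference agonist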
[14] = biological target: Peroxisome proliferator-activated receptor gamma (Homo sapiens) + Nuclear receptor coactivator 3 (Homo sapiens) (UniProt P37231+Q9Y6Q9); experiment: agonists promoting SRC-3 binding to PPARgamma – biochemical, confirmation (AID 1301; in the data active means activation above about 24%;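 further: 0% = vehicle wells and 100% = reference agonist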); conditions: biochemical PPARgamma-SRC-3 coactivator recruitment, agonist mode; at 8 µM; stronger effect = higher value
Chain of Peroxisome proliferator-activated receptor gamma (Homo sapiens) + Nuclear receptor coactivator 3 (Homo sapiens) (P37231 whole entry, looked up): as above
Chain of Peroxisome proliferator-activated receptor gamma (Homo sapiens) + Nuclear receptor coactivator 3 (Homo sapiens) (Q9Y6Q9 whole entry, looked up): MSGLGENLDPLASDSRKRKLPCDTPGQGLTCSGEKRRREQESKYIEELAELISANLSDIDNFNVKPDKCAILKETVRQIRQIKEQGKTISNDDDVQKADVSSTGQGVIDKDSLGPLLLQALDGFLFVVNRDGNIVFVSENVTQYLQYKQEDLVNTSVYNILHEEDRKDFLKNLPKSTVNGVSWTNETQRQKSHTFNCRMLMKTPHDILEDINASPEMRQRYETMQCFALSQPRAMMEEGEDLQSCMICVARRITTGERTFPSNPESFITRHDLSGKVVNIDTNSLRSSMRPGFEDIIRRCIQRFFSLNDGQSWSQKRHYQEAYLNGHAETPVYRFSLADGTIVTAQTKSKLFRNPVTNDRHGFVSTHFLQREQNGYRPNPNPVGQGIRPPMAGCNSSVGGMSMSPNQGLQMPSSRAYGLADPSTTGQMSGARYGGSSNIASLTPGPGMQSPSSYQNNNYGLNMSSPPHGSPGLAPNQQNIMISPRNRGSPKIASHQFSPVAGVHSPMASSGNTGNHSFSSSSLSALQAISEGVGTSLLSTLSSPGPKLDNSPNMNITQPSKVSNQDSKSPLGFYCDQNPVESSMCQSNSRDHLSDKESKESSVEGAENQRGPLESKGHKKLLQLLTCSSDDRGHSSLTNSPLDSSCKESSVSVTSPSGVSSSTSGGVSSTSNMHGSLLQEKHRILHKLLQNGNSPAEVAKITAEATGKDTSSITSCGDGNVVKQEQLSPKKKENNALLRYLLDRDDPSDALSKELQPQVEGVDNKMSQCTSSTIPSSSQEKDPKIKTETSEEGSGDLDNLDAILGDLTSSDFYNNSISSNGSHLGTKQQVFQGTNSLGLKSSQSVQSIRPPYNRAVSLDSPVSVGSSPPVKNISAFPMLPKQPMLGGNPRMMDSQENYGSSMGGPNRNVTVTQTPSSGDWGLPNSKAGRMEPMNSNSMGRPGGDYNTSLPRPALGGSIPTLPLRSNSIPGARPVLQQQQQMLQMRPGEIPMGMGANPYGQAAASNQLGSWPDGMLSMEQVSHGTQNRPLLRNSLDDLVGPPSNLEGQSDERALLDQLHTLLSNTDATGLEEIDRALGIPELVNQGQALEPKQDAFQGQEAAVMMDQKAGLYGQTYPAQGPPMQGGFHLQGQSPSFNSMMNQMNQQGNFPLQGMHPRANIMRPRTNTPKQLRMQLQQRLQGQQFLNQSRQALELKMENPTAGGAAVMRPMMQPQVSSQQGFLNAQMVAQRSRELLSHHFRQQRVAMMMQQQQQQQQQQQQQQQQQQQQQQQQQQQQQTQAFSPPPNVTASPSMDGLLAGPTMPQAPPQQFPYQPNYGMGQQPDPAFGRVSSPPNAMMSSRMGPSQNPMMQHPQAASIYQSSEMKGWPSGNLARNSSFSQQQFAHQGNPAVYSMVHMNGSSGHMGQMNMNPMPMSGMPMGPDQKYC

[15] = biological target: (Lyso)-N-acylphosphatidylethanolamine lipase (Mus musculus) (UniProt Q8VD66); experiment: mouse ABHD4 hydrolase blockers, triplicate – biochemical, fluorescence polarization, confirmation (AID 720658;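 active means mean inhibition across replicates above the hit cutoff set in the primary screen, cut at about 30% in these data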;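 further: 0% = wild-type ABHD4 with DMSO and 100% = catalytically dead S159A mutant with DMSO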); conditions: purified mABHD4, FP-Rh probe fluorescence polarization; at 8.92 µM; stronger effect = higher value
Chain of (Lyso)-N-acylphosphatidylethanolamine lipase (Mus musculus) (Q8VD66 whole entry, looked up): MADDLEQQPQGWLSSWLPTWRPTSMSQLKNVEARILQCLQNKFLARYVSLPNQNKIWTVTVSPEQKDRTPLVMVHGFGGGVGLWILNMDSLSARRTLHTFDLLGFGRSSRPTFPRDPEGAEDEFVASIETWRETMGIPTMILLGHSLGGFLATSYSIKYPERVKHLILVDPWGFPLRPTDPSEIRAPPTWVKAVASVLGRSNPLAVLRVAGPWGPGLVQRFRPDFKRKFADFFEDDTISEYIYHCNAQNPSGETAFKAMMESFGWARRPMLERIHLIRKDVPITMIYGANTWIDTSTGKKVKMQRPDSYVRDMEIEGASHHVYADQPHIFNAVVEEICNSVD

[16] = biological target: Sphingosine 1-phosphate receptor 4 (Homo sapiens) (UniProt O95977); experiment: blockers of human S1P4 signalling – cell-based, confirmation (AID 1524; in the data active means inhibition above about 30%); conditions: S1P4-expressing cell line, antagonist mode, reporter read-out; at 4.98 µM; stronger effect = higher value
Chain of Sphingosine 1-phosphate receptor 4 (Homo sapiens) (O95977 whole entry, looked up): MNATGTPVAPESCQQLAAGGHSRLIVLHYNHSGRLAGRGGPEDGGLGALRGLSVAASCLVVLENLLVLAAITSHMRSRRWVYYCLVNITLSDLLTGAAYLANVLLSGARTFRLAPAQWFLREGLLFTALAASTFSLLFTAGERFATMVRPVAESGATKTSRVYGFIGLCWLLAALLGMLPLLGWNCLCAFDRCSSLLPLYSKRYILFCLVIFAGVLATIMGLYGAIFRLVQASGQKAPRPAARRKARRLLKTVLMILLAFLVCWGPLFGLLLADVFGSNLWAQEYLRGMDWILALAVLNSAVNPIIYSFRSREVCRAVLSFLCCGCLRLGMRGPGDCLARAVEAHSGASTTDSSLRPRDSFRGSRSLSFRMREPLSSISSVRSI

[17] = biological target: Sphingosine 1-phosphate receptor 1 (Homo sapiens) (UniProt P21453); experiment: blockade of human S1P1 receptor – cell-based, counter-screen for S1P4 antagonist project (AID 1564; in the data active means inhibition above about 40%;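 further: receptor stimulated with S1P near its EC80; 0% = agonist stimulated wells and 100% = vehicle only wells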); conditions: cell-based S1P1 antagonist counterscreen, at 4.98 µM, stronger effect = higher value
Chain of Sphingosine 1-phosphate receptor 1 (Homo sapiens) (P21453 whole entry, looked up): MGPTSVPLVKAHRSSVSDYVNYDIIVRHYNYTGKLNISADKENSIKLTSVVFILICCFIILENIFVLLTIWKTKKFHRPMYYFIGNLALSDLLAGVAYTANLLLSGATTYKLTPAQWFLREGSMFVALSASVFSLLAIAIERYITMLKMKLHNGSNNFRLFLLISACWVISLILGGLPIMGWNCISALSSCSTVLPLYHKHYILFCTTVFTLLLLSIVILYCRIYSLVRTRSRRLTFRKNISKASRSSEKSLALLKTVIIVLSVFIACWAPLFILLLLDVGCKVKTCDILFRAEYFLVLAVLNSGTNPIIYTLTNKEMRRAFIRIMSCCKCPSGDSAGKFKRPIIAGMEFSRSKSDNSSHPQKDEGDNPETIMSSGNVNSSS

Compound: COc1ccc(CN2CCN(c3ccccc3F)CC2)c(OC)c1
- inhibition [1]: -8.64%
- inhibition [2]: 4.55%

Compound: CC1=CC(=Cc2sc3ccccc3[n+]2C)C=C(C)O1
- inhibition [3]: 77.1% (active)
- inhibition [4]: 22.8% (active)
- inhibition [5]: 22.2% (active)
- inhibition [6]: 50.2% (active)
- inhibition [7]: 105% (active)
- inhibition [8]: 80.4% (active)
- inhibition [9]: 87.6% (active)
- inhibition [10]: 8.63%
- inhibition [11]: 55% (active)

Compound: CSC1=NP(=S)(SC)N(C)c2nc3n(c21)CCC3 (stereo not given)
- activation [12]: 51.6% (active)
- activation [13]: 33.3% (active)
- activation [14]: 35.7% (active)

Compound: COc1cc(-n2c(=S)[nH]c3ccc(C)cc3c2=O)c(Cl)cc1Cl
- activation [12]: 24.6% (active)
- activation [13]: 12.2%
- activation [14]: 12.4%
- inhibition [15]: 37.6% (active)

Compound: CN(C)CC1Oc2ccccc2OC1(O)c1ccccc1 (stereo not given)
- inhibition [16]: 100% (active)
- inhibition [17]: 23.3%
